Test results: PubChem BioAssay AID651710 (Broad Institute, 2012)
Where “and” joins values, the source holds several entries; their conditions need not be identical. Equal values may be shown once. Screen size: about 360,000 compounds; about 1,600 (0.44%) were called active.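 The calls were made as follows: active = every replicate showing at least 50% inhibition; inconclusive = mean inhibition at least 50% but not in every replicate; inactive = the rest.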 For the sample, actives were picked, then their nearest neighbours and some compounds at random. The source holds several records for some structures; these can differ, active in one and inactive in another.

The compounds below were run against DNA repair protein RAD52 homolog (Homo sapiens) (UniProt P43351) (assay: blockers of RAD52 strand annealing activity – biochemical, FRET, single point, set 2, primary screen (AID 651710)). Details: recombinant RAD52 DNA annealing, FRET fluorescence; at 18.7 µM; stronger effect = higher value.
Chain of DNA repair protein RAD52 homolog (Homo sapiens) (P43351 whole entry, looked up): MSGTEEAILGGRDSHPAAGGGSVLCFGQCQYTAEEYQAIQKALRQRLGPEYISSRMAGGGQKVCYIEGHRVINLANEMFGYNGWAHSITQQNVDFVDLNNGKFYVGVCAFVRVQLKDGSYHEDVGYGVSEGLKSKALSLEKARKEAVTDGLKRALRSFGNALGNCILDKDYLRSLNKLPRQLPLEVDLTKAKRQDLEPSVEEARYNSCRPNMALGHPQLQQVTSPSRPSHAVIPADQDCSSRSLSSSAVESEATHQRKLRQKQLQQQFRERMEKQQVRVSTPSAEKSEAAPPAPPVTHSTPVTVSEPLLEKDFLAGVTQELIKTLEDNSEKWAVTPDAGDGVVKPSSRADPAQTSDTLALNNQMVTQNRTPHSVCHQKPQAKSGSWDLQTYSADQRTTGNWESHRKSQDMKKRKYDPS

SMILES	inhibition
CCN(CC)CCOc1ccc2c(c1)C(=NNC(=O)c1ccccn1)c1cc(OCCN(CC)CC)ccc1-2	108% (active)
COc1cccc(CNc2nc(NCc3cccs3)nc3ccsc23)c1	63.7% (active)
COc1cccc(NC(=O)Nc2ccc3c(c2)C(=O)N(C)C[C@H](OC)[C@@H](C)CN[C@@H](C)CO3)c1	45.9% (inactive)
C[C@@H]1CN([C@@H](C)CO)C(=O)CCCn2nncc2CO[C@H]1CN(C)C(=O)Nc1ccc(C(F)(F)F)cc1	-10.9% (inactive) and -1.52% (inactive)
COc1ccc(S(=O)(=O)N2CC[C@@H]3[C@@H](CO)Nc4ccc(C#Cc5cccnc5)cc4[C@@H]32)cc1	0.847% (inactive)
C[C@@H](O)C#Cc1ccc([C@H]2[C@@H](CO)N3CCCCN(CC4CC4)C[C@@H]23)cc1	-24.5% (inactive)
C[C@H]1CN([C@@H](C)CO)C(=O)c2cccc(NS(=O)(=O)c3cn(C)cn3)c2O[C@H]1CN(C)C(=O)Nc1ccc2c(c1)OCO2	-13.3% (inactive)
C[C@@H]1CN([C@H](C)CO)C(=O)c2cc(-c3ccc(C#N)cc3)cnc2O[C@@H]1CN(C)C(=O)Nc1ccccc1	4.39% (inactive)
CCN(CC(=O)Nc1ccc(NC(C)=O)cc1)C(=O)C1CC(=O)N(Cc2ccc(C)cc2)C1 (stereo unspecified)	-6.68% (inactive)
OC[C@H]1[C@@H](c2ccc(/C=C/c3ccccc3)cc2)[C@H]2CN(Cc3cccnc3)CCCCN21	57.1% (active)
CN1CCC(CN)(N2CCN(c3ccccc3)CC2)CC1	83.9% (active)
COc1cccc(CNc2nc(NCc3ccccc3OC)nc3ccsc23)c1	-11.5% (inactive)
CN(C)C(=O)C[C@@H]1C[C@@H]2c3cc(NC(=O)c4ccc5c(c4)OCO5)ccc3O[C@@H]2[C@H](CO)O1	5.11% (inactive)
COc1ccccc1C(=O)N1O[C@]23C=C[C@]14C[C@@H](O)CC[C@]4(C)C2CC[C@]1(C)[C@@H]([C@H](C)/C=C/[C@H](C)C(C)C)CC[C@H]13 (stereo partly specified)	-15.6% (inactive)
CC(Nc1nc(N2CCN(CCO)CC2)nc2ccccc12)c1ccccc1 (stereo unspecified)	-10.7% (inactive)
CC(O)c1ccc(OCCN(C)c2ccccn2)cc1 (stereo unspecified)	-7.28% (inactive)
O=C(C[C@H]1CC[C@@H](NC(=O)c2ccc(F)cc2)[C@@H](CO)O1)NCc1ccncn1	-0.457% (inactive)
COc1ccccc1C#Cc1cnc2c(c1)C(=O)N([C@@H](C)CO)C[C@@H](C)[C@H](CN(C)C(=O)CN(C)C)O2	42.2% (inactive)
N#Cc1cccc(-c2ccc(C3[C@@H]4CN(C(=O)C5CCC5)C[C@H]3N4)cc2)c1 (stereo partly specified)	-9.39% (inactive) and 14.7% (inactive)
CC(=O)Nc1cc(-c2cccc(CO)c2)cn2c(-c3cccc(C(F)(F)F)c3)cnc12	-17.3% (inactive)
O=C(C1CCCCC1)N1C[C@@H]2N[C@H](C1)C2c1ccc(-c2cccc(F)c2)cc1 (stereo partly specified)	61% (active) and 30.9% (inactive)
